Source: PubChem BioAssay AID588443 (Southern Research Specialized Biocontainment Screening …, 2011)
Measured potencies and affinities stand elsewhere. Inconclusive results are not listed. Activity calls are given as the source filed them. No rule for the calls is given here.

Assay: THP-1 cell cytotoxicity, cytotoxicity control, set 5 (AID 588443)
Details: THP-1 cell viability, cytotoxicity CC50; series mostly up to 100 µM

| SMILES | outcome |
| --- | --- |
| COC(=O)CSc1ncnc2c1cnn2-c1ccc(C)cc1C | inactive |
| COc1ccc(N2CCN(C(=O)c3ccc(CNc4c(N5CCOCC5)c(=O)c4=O)cc3)CC2)cc1 | inactive |
| CCOC(=O)CSc1ncnc2c1cnn2-c1ccc(C)cc1C | inactive |
| CCOC(=O)CSc1ncnc2c1cnn2-c1ccccc1 | inactive |
